Drawing on PMC7862700, “An all-to-all approach to the identification of sequence-specific readers for epigenetic DNA modifications on cytosine”, this text covers binding signal for two sequences.

Common to all, as to test: DAPPL (digital affinity profiling via proximity ligation, sequencing); 10 mM Tris-HCl pH 7.5, 50 mM NaCl, 1 mM DTT, 4% glycerol, room temperature, 30 min; GST-TFs on glutathione beads, 16-mer random dsDNA library, 0.1% formaldehyde crosslink after washing; high values mean tight binding
Holding throughout (conditions): protein: recombinant; tags: N-terminal GST; dsDNA, one strand shown

One assay concerns the target T1, FLI1 (Homo sapiens, UniProt Q01543 1-452).
T1 sequence: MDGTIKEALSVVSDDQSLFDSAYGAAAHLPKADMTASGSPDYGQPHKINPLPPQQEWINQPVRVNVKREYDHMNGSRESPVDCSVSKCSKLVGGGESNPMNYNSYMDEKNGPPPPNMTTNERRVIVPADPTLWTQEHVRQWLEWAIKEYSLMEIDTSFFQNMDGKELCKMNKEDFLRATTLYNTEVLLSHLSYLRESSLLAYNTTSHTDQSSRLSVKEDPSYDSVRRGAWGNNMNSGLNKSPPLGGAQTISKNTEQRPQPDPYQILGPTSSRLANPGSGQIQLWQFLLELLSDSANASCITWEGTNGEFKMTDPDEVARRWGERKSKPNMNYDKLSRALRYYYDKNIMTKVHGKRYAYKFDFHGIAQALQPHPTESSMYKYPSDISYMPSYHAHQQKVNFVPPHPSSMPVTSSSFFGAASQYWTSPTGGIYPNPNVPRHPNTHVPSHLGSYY
In outline:
(§1)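 GST fusions of human transcription factors were expressed in yeast and captured with glutathione beads. Once given DNA barcodes and pooled alongside a tag-only sample, they were incubated for 30 min at room temperature with 200 nmole of a random double-stranded 16-mer DNA library in Tris/NaCl/DTT/glycerol buffer, then washed, crosslinked (0.1% formaldehyde), proximity-ligated, PCR-amplified and sequenced on an Illumina NextSeq500. The binding signal of each hexamer is its read frequency for a factor divided by its frequency for the tag-only sample.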

In a further assay the target is T2, ELK1 (Homo sapiens, UniProt P19419 1-428).
T2 sequence: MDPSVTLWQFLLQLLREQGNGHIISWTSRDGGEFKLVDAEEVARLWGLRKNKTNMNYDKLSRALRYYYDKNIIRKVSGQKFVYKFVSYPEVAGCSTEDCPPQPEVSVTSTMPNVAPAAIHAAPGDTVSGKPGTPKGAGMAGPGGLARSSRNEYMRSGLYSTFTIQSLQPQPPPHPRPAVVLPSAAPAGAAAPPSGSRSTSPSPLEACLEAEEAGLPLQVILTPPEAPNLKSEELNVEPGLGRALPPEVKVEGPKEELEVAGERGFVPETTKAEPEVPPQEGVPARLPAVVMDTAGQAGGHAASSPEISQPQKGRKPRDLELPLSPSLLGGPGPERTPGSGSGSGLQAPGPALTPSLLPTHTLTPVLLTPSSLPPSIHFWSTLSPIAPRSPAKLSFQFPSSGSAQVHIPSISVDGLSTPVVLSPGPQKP
In outline:
as §1

The target in a further assay is T3, GABPA (Homo sapiens, UniProt Q06546 1-454).
T3 sequence: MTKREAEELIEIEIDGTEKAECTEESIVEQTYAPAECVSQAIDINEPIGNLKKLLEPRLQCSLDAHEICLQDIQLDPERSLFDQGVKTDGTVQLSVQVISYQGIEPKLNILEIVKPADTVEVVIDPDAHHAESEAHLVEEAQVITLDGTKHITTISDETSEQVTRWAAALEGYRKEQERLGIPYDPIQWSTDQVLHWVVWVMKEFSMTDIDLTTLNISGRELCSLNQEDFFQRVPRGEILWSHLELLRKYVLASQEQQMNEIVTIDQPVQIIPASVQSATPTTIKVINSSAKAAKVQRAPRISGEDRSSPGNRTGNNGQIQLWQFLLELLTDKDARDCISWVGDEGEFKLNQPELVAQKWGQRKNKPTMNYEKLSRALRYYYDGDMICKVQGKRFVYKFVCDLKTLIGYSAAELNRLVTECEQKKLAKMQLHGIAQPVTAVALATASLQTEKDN
Summed up: as §1

In a further assay the target is T4, ERG (Homo sapiens, UniProt P11308 1-479).
T4 sequence: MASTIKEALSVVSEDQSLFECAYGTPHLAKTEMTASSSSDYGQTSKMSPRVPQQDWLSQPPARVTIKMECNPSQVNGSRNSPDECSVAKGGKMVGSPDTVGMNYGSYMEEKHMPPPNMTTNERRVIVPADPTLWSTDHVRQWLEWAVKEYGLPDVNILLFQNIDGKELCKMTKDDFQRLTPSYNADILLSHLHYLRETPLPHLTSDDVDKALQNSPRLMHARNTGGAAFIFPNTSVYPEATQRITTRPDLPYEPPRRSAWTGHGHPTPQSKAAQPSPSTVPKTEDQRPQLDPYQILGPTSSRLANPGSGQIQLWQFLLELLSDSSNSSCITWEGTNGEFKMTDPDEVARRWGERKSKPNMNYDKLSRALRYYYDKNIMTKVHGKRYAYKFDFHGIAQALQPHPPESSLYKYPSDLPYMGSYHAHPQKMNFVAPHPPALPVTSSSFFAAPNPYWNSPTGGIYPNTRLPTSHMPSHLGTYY
Summed up:
as §1

The target in a further assay is ELF1 (Homo sapiens, UniProt P32519 1-619). Summed up: as §1
For another assay, the target named is T5, EHF (Homo sapiens, UniProt Q9NZC4 1-300).
T5 sequence: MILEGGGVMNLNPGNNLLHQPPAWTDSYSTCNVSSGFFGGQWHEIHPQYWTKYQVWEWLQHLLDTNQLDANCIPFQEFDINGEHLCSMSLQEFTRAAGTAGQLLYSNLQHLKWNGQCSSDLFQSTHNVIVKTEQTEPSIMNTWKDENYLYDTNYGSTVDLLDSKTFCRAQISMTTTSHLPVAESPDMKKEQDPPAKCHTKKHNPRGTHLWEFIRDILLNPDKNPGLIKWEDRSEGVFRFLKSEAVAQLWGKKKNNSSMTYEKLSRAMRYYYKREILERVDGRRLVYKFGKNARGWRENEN
In outline:
as §1

The target of a further assay is SPI1 (Homo sapiens, UniProt P17947 1-270). Summed up:
as §1

The next assay concerns the target SPIB (Homo sapiens, UniProt Q01892 1-262). In outline:
as §1

The next assay addresses T6, ELK3 (Homo sapiens, UniProt P41970 1-407).
T6 sequence: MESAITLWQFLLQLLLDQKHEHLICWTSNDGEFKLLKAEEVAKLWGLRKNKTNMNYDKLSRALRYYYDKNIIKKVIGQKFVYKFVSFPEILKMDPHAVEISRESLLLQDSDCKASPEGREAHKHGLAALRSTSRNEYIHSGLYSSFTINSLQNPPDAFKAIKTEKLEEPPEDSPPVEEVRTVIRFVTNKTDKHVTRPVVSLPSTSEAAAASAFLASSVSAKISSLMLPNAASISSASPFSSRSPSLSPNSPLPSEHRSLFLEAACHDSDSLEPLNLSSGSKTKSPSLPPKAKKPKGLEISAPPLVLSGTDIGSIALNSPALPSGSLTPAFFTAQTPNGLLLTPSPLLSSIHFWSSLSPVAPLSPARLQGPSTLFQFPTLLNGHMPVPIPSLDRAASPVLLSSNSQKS
In outline: as §1

The target in another assay is T7, FEV (Homo sapiens, UniProt Q99581 1-238).
T7 sequence: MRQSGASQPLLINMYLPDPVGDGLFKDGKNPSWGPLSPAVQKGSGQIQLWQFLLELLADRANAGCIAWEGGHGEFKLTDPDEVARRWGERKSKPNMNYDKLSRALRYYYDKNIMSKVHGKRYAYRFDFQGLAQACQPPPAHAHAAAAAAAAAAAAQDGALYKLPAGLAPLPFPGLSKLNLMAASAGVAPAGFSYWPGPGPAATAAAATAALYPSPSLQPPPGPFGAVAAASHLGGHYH
In outline:
as §1

For the next assay, the target named is ETV5 (Homo sapiens, UniProt P41161 1-510). Summed up:
as §1

Another assay has as its target T8, SPIC (Homo sapiens, UniProt Q8N5J4 1-248).
T8 sequence: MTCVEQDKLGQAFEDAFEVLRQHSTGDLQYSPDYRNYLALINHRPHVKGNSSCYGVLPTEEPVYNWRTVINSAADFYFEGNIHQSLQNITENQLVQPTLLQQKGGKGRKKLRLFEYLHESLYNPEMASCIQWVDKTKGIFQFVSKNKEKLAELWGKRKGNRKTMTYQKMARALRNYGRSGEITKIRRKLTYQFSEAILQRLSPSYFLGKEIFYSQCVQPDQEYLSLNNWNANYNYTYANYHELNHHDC
Summed up:
as §1

For a further assay, the target named is ELF4 (Homo sapiens, UniProt Q99607 1-663). Summed up: as §1
For another assay, the target named is T9, ELK4 (Homo sapiens, UniProt P28324-2 1-405).
T9 sequence: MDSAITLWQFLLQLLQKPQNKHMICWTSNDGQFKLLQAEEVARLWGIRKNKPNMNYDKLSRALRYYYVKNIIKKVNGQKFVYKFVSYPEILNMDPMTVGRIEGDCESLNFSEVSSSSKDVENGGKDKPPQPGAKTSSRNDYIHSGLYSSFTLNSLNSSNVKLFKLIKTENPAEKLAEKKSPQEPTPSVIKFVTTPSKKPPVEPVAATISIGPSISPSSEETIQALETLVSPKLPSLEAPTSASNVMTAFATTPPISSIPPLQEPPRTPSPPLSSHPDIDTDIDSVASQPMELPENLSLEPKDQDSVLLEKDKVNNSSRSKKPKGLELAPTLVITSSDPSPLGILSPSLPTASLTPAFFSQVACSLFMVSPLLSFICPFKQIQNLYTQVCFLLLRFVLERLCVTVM
Summed up:
as §1

A further assay has as its target T10, ETV2 (Homo sapiens, UniProt O00321 1-342).
T10 sequence: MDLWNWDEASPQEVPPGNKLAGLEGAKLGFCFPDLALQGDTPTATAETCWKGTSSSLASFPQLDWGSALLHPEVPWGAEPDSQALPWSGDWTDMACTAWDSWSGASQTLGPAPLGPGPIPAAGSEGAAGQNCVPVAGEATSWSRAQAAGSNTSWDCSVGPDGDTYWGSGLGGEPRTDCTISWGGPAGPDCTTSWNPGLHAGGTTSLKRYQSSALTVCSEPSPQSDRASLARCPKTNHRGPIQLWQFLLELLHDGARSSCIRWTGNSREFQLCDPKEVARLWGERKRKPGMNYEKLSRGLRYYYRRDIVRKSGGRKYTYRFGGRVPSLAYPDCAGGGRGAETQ
In outline:
as §1

A further assay concerns the target T11, ELF3 (Homo sapiens, UniProt P78545 1-371).
T11 sequence: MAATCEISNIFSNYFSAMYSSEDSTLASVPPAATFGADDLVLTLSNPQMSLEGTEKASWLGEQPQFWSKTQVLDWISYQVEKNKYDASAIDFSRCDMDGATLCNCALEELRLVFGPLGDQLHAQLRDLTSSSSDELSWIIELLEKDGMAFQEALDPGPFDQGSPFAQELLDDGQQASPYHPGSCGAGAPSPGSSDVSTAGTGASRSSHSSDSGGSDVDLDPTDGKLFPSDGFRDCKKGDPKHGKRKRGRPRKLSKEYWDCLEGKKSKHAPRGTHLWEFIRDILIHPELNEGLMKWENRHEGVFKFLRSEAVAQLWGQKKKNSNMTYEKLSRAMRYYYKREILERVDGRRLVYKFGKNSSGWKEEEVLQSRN
Summed up:
as §1

For the next assay, the target named is ETV1 (Homo sapiens, UniProt P50549 1-477). In outline: as §1
Chain of ETV1 (P50549 whole entry): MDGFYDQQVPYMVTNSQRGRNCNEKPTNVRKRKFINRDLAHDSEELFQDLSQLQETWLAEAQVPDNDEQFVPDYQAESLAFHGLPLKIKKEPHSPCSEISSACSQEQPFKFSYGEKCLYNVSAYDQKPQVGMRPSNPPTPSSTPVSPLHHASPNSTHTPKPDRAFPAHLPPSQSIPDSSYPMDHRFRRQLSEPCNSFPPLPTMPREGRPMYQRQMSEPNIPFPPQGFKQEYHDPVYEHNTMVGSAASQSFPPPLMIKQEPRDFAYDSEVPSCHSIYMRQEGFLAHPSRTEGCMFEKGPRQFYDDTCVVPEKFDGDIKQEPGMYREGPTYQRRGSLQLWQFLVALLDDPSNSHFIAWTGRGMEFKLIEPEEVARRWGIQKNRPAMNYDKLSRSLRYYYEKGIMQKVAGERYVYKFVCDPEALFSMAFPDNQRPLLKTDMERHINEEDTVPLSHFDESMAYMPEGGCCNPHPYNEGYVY

Chain of ELF4 (Q99607 whole entry): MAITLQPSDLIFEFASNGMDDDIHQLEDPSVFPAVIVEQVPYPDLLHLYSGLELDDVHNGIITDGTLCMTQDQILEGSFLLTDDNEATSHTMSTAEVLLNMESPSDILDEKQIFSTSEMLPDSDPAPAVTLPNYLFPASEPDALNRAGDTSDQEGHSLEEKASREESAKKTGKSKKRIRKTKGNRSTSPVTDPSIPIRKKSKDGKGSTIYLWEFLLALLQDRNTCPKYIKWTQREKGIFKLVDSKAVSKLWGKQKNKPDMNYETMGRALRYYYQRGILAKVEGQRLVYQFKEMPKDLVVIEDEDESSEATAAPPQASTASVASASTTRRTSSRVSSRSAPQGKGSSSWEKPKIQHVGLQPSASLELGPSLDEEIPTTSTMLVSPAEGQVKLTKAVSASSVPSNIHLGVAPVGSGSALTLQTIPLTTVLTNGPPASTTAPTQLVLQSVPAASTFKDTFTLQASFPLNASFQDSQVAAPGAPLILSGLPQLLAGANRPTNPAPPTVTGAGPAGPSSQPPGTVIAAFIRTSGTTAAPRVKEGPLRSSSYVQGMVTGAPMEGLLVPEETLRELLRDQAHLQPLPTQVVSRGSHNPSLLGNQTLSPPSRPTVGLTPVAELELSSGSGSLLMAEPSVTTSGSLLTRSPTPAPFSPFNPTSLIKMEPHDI
Chain of SPIB (Q01892 whole entry): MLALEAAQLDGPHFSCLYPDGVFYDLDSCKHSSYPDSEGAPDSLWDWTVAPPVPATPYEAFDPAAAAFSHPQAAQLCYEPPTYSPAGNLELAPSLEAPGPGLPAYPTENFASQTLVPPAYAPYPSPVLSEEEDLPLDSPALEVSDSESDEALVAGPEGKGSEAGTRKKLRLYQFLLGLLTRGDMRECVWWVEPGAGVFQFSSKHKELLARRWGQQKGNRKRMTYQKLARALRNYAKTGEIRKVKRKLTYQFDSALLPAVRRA
Chain of ETV5 (P41161 whole entry): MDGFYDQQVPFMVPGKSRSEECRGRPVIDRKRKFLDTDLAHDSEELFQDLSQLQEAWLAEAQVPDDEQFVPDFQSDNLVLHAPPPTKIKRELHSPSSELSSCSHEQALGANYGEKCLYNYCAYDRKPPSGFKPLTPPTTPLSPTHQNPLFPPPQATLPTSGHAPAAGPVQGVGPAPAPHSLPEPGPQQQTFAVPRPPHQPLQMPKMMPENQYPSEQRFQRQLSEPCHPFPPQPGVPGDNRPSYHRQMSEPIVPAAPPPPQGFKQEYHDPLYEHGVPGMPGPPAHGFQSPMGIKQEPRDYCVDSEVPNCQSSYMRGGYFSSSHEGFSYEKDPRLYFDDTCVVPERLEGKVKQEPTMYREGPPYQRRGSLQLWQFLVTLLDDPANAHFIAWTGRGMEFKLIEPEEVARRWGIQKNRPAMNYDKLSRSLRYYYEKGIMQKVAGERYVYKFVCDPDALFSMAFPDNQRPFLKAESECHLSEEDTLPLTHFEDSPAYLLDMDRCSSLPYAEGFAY
Chain of ELF1 (P32519 whole entry): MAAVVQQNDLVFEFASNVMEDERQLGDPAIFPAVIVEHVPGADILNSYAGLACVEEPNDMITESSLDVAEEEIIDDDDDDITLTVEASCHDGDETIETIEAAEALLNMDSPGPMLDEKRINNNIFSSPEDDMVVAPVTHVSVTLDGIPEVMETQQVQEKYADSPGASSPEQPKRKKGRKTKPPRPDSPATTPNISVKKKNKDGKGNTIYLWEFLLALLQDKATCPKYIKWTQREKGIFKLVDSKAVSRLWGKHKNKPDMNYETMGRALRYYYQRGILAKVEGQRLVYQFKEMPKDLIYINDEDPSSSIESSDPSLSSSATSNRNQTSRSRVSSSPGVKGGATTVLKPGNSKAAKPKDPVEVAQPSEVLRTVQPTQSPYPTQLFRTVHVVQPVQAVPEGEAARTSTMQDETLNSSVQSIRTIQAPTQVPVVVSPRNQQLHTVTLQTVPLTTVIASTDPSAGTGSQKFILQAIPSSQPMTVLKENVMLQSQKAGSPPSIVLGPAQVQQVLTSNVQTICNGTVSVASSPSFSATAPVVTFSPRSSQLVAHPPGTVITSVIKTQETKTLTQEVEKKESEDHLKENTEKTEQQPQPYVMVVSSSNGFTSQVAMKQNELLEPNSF

For the sequence CACCCG, the binding signal with FLI1 was 1.14 fold enrichment (6-mer frequency, TF over GST control); with ELK1, 1.24 fold enrichment (6-mer frequency, TF over GST control); with GABPA it was 1.18 fold enrichment (6-mer frequency, TF over GST control); with ERG, 1.21 fold enrichment (6-mer frequency, TF over GST control); in the assay with ELF1, 1.2 fold enrichment (6-mer frequency, TF over GST control); with EHF, 1.2 fold enrichment (6-mer frequency, TF over GST control). Further, the binding signal with SPI1 was 1.12 fold enrichment (6-mer frequency, TF over GST control); with SPIB, 1.28 fold enrichment (6-mer frequency, TF over GST control); with ELK3, 1.17 fold enrichment (6-mer frequency, TF over GST control); with FEV, 1.16 fold enrichment (6-mer frequency, TF over GST control); with ETV5 it was 1.21 fold enrichment (6-mer frequency, TF over GST control); with SPIC, 1.17 fold enrichment (6-mer frequency, TF over GST control). Also, the binding signal with ELF4 was 1.18 fold enrichment (6-mer frequency, TF over GST control); with ELK4, 1.29 fold enrichment (6-mer frequency, TF over GST control); with ETV2 it was 1.2 fold enrichment (6-mer frequency, TF over GST control); in the assay with ELF3, 1.16 fold enrichment (6-mer frequency, TF over GST control); with ETV1, 1.14 fold enrichment (6-mer frequency, TF over GST control).
For ACTGAC, the binding signal was 1.13 fold enrichment (6-mer frequency, TF over GST control) with FLI1; 1.14 fold enrichment (6-mer frequency, TF over GST control) with ELK1; 1.22 fold enrichment (6-mer frequency, TF over GST control) with GABPA; 1.17 fold enrichment (6-mer frequency, TF over GST control) with ERG; 1.22 fold enrichment (6-mer frequency, TF over GST control) with ELF1; 1.16 fold enrichment (6-mer frequency, TF over GST control) with EHF. The binding signal was 1.26 fold enrichment (6-mer frequency, TF over GST control) with SPI1; 1.21 fold enrichment (6-mer frequency, TF over GST control) with SPIB; 1.11 fold enrichment (6-mer frequency, TF over GST control) with ELK3; 1.26 fold enrichment (6-mer frequency, TF over GST control) with FEV; 1.19 fold enrichment (6-mer frequency, TF over GST control) in the assay with ETV5; 1.24 fold enrichment (6-mer frequency, TF over GST control) in the assay with SPIC. In addition, the binding signal with ELF4 was 1.23 fold enrichment (6-mer frequency, TF over GST control); with ELK4, 1.11 fold enrichment (6-mer frequency, TF over GST control); with ETV2, 1.3 fold enrichment (6-mer frequency, TF over GST control); with ELF3, 1.14 fold enrichment (6-mer frequency, TF over GST control); in the assay with ETV1, 1.25 fold enrichment (6-mer frequency, TF over GST control).
